Results from PubChem BioAssay (Tox21).
“And” between values parts separate entries of the source, which are not always exact repeats. Equal entries are not always repeated. Inconclusive results are not listed. Entries that show only a call come without a potency. Some structures have more than one record in an assay (separate samples or runs), and their calls can disagree. The source made the active and inactive calls. The call rests on the fitted dose curve; in most records, active means well fitted curve in the direction sought with a large enough effect in the repeat runs; inconclusive means weak or mixed curves; inactive means no such curve, though single readings can be large; an effect the other way counts as inactive or inconclusive.

The compounds below were run against Nuclear receptor subfamily 1 group I member 2 (Homo sapiens) (UniProt O75469) (assay: Human pregnane X receptor (PXR) small molecule agonists, qHTS assay (AID 1346982; further: nearly all actives have a fitted effect of over 35% in size)). Conditions: PXR-Luc HepG2, CYP3A4 luciferase reporter, 24 h; series mostly up to 92.4 µM; activation: at the top concentration.
Chain of Nuclear receptor subfamily 1 group I member 2 (Homo sapiens) (O75469 whole entry, looked up): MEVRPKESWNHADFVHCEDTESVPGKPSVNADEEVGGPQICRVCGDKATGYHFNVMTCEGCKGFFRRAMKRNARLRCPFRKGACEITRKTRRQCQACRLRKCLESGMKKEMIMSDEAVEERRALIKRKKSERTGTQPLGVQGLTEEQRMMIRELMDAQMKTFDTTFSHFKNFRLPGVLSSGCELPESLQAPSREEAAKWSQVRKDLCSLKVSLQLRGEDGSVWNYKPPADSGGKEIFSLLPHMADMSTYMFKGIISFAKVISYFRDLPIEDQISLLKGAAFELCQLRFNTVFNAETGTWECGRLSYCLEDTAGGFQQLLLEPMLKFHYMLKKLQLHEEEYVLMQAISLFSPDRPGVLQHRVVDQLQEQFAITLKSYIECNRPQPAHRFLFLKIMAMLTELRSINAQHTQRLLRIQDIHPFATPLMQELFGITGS
Summary of the method: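 Compound-induced hPXR transactivation of a CYP3A4 luciferase reporter was scored in HepG2 PXR-Luc cells over 24 hr at 37 C, 5% CO2, by luminescence.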

SMILES | activation | Potency
ON=C1CCCCC1 | 3.22% (inactive) | 
CCCCC(CC)CO (stereo unspecified) |  | inactive
CCCCOC(=O)COc1ccc(Cl)cc1Cl |  | inactive
O=C(O)CC(C(=O)O)C(CC(=O)O)C(=O)O (stereo unspecified) |  | inactive
CC(O)COCC(C)O (stereo unspecified) |  | inactive
CCCCCCCCCCCCS | 0.323% (inactive) | 
Cc1ccc(S(N)(=O)=O)cc1 |  | inactive
CCCCCCCCC/C=C/CC1CC(=O)OC1=O (stereo unspecified) |  | inactive

What follows are compounds tested against Nuclear receptor subfamily 1 group I member 2 (Rattus norvegicus) (UniProt Q9R1A7) (assay: Rat pregnane X receptor (rPXR) activation by small molecules, qHTS assay (AID 1346983; further: nearly all actives have a fitted effect of over 20% in size; further: potency means the concentration at half of the fitted maximal effect)). Conditions: rPXR luciferase reporter cells, One-Glo luminescence, 24 h; max activation: stronger effect = higher value.
Chain of Nuclear receptor subfamily 1 group I member 2 (Rattus norvegicus) (Q9R1A7 whole entry, looked up): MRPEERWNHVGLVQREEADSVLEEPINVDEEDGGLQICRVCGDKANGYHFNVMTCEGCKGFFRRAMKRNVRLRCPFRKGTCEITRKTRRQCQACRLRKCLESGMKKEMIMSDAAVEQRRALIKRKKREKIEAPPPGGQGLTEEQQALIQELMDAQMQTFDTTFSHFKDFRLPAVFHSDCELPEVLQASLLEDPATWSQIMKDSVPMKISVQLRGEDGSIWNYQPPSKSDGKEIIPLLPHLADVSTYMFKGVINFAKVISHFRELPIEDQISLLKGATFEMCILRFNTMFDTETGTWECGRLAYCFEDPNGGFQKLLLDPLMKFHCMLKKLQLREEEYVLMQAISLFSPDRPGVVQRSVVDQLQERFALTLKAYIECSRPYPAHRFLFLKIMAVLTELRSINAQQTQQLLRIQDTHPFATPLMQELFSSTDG
Summary of the method: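 Cell-based rPXR activation assay: rPXR cells, 2,000 per well, rested 5hr at 37 C, then exposed to compounds in DMSO for 24 hr at 37 C. Luciferase activity read by One-Glo luminescence after 30 min at room temperature.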

SMILES | max activation | Potency
CC1=CC(=O)NS(=O)(=O)O1 | -3.96% (inactive) | 
N[C@@H](Cc1cc(I)c(Oc2cc(I)c(O)c(I)c2)c(I)c1)C(=O)O | -0.369% (inactive) | 
CN(C)CCC(c1ccccc1)c1ccccn1 (stereo unspecified) | -3.67% (inactive) | 
CCc1ccc(CCOc2ccc(CC3SC(=O)NC3=O)cc2)nc1 (stereo unspecified) | -8.65% (inactive) | 
C[C@H]1C[C@@H]2[C@H]([C@@H](O)C[C@@]3(C)[C@H]2CC[C@]3(O)C(=O)CO)[C@@]2(C)C=CC(=O)C=C12 |  | 1.58 µM (active)
NNc1nncc2ccccc12 |  | 0.112 µM (active)
COCCCOc1ccnc(CS(=O)c2nc3ccccc3[nH]2)c1C (stereo unspecified) |  | 14.1 µM (active)
OCCOCCN1CCN(C2=Nc3ccccc3Sc3ccccc32)CC1 | 9.6% (inactive) | 

Each compound was assayed against Cytochrome P450 2D6 (Homo sapiens) (UniProt P10635) (assay: Cytochrome P450 Family 2 Subfamily D Member 6 (CYP2D6) small molecule antagonists: luciferase reporter qHTS assay (AID 1671196; further: nearly all actives have a fitted effect of over 50% in size; further: potency means the concentration at half of the fitted maximal effect)). Conditions: P450-Glo CYP2D6 enzyme assay, luciferin luminescence, 1 h; series mostly up to 115 µM; activity change, negative = inhibition: at the top concentration.
Chain of Cytochrome P450 2D6 (Homo sapiens) (P10635 whole entry, looked up): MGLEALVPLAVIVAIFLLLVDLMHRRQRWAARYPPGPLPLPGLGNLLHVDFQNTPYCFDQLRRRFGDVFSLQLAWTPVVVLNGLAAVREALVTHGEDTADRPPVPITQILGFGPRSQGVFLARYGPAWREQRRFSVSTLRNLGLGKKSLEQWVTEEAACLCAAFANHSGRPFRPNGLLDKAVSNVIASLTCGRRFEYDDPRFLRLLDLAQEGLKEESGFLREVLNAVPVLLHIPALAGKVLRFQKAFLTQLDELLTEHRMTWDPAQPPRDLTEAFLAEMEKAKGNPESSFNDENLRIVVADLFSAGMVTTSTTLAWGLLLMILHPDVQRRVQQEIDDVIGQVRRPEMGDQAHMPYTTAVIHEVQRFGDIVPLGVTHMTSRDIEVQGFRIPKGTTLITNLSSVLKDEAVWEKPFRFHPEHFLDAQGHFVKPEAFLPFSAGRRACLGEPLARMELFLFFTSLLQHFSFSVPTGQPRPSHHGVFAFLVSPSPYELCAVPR
Summary of the method: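 Each well received CYP2D6 with its proluciferin substrate and chemical, sat 10 min, then got NADPH regeneration solution for 1 h at room temperature. Luminescence in RLU served as the activity measure.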

SMILES | Potency | activity change, negative = inhibition
N[C@@H](Cc1cc(I)c(Oc2cc(I)c(O)c(I)c2)c(I)c1)C(=O)O | inactive | 
O=C(O)CCCCCCCCCCC(=O)O | 35.9 µM (active) and 39.9 µM (active) | 
O=S1(=O)CC=CC1 | inactive | 
CC1=C(C)S(=O)(=O)CCS1(=O)=O | inactive | 
COc1ccc(NC(C)=O)cc1N | inactive | 
CCCSc1ccc2nc(NC(=O)OC)[nH]c2c1 | inactive | 
O=C(O)c1ccc2c(c1)C(=O)OC2=O |  | -20.1% (inactive)
Cc1cc(C)c(C)cc1C | inactive | 
O=[N+]([O-])c1ccc(/C=C/c2ccc([N+](=O)[O-])cc2S(=O)(=O)O)c(S(=O)(=O)O)c1 | inactive | 
COc1ccc(Cl)cc1C(=O)NCCc1ccc(S(=O)(=O)NC(=O)NC2CCCCC2)cc1 |  | -11.9% [at 53 µM] (inactive)
CN(C)CCC(c1ccccc1)c1ccccn1 (stereo unspecified) | 35.7 µM (active) | 
CN(C)CCOCCN(C)C | inactive | 
CCc1ccc(CCOc2ccc(CC3SC(=O)NC3=O)cc2)nc1 (stereo unspecified) | inactive | 
CCCCCC/C(C=O)=C\c1ccccc1 | inactive | 
Nc1ccccc1[N+](=O)[O-] | inactive | 
Cc1occc(=O)c1O | inactive | 
Cc1cccc(O)c1 | inactive | 
CCCCN(CCCC)CCCC |  | -6.51% (inactive)
O=C(OCCOCCOC(=O)c1ccccc1)c1ccccc1 | inactive | 
Fc1ccc(Br)cc1 | inactive | 
ON=C1CCCCC1 | inactive | 
COc1cc(Cc2cnc(N)nc2N)cc(OC)c1OC |  | -0.543% [at 53 µM] (inactive)
CCCCC(CC)CO (stereo unspecified) | inactive | 
CCCCOC(=O)COc1ccc(Cl)cc1Cl | inactive | 
O=C(O)CC(C(=O)O)C(CC(=O)O)C(=O)O (stereo unspecified) | inactive | 
CC(O)COCC(C)O (stereo unspecified) | inactive | 
CCCCCCCCCCCCS | inactive | 
Cc1ccc(S(N)(=O)=O)cc1 | inactive | 
CCCCCCCCC/C=C/CC1CC(=O)OC1=O (stereo unspecified) | inactive and 39.9 µM (active) | 

Each compound was assayed against Cytochrome P450 2C19 (Homo sapiens) (UniProt P33261) (assay: Cytochrome P450 Family 2 Subfamily C Member 19 (CYP2C19) small molecule antagonists: luciferase reporter qHTS assay (AID 1671197; further: nearly all actives have a fitted effect of over 65% in size; further: potency means the concentration at half of the fitted maximal effect)). Conditions: P450-Glo CYP2C19 enzyme, luciferin luminescence, 1 h; series mostly up to 115 µM; activity change, negative = inhibition: at the top concentration.
Chain of Cytochrome P450 2C19 (Homo sapiens) (P33261 whole entry, looked up): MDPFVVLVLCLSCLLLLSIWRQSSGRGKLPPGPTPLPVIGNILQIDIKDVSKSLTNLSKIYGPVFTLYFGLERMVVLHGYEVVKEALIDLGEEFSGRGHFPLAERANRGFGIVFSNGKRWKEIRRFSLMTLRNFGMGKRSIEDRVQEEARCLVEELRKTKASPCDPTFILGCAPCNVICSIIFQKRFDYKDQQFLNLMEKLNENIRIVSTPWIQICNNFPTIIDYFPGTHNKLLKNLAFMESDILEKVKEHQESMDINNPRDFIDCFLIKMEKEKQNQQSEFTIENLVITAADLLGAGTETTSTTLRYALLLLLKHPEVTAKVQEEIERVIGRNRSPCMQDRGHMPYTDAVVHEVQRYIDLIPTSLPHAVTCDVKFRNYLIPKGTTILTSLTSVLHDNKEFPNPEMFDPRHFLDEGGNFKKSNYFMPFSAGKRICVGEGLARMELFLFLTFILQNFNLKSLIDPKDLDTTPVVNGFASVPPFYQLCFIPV
Summary of the method: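 P450-Glo CYP2C19 screening system; proluciferin substrate; DMSO compound stocks; 10 min RT preincubation; NADPH regeneration, 1 h at 37C; luciferin detection reagent, 20 min RT; luminescence as RLU.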

SMILES | activity change, negative = inhibition | Potency
N[C@@H](Cc1cc(I)c(Oc2cc(I)c(O)c(I)c2)c(I)c1)C(=O)O | -11.4% [at 52.9 µM] (inactive) | 
Oc1cccc2ccccc12 |  | 23 µM (active) and 39.9 µM (active)
O=C1CCC(N2C(=O)c3ccccc3C2=O)C(=O)N1 (stereo unspecified) |  | inactive
O=[N+]([O-])c1ccc(/C=C/c2ccc([N+](=O)[O-])cc2S(=O)(=O)O)c(S(=O)(=O)O)c1 |  | inactive
CN(C)CCC(c1ccccc1)c1ccccn1 (stereo unspecified) | 1.48% [at 52.9 µM] (inactive) | 
CCc1ccc(CCOc2ccc(CC3SC(=O)NC3=O)cc2)nc1 (stereo unspecified) |  | inactive

The compounds below were run against Cytochrome P450 2C9 (Homo sapiens) (UniProt P11712) (assay: Cytochrome P450 Family 2 Subfamily C Member 9 (CYP2C9) small molecule antagonists: luciferase reporter qHTS assay (AID 1671198; further: nearly all actives have a fitted effect of over 50% in size; further: potency means the concentration at half of the fitted maximal effect)). Conditions: P450-Glo CYP2C9 enzyme assay, luciferin luminescence; series mostly up to 115 µM; activity change, negative = inhibition: at the top concentration.
Chain of Cytochrome P450 2C9 (Homo sapiens) (P11712 whole entry, looked up): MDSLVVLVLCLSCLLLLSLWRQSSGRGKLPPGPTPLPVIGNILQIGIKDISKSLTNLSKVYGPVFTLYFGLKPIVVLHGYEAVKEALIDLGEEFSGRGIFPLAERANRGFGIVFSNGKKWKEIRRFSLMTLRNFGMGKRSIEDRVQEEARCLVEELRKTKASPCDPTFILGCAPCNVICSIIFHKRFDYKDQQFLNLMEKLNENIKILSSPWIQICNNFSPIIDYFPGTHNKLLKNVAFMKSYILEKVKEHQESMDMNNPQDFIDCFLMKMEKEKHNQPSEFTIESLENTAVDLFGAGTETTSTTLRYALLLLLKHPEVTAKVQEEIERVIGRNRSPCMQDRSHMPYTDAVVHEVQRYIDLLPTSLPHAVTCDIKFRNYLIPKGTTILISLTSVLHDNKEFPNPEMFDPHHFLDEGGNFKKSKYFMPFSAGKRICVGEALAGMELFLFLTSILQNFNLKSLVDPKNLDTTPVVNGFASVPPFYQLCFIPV
Summary of the method: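 P450-Glo proluciferin substrate with CYP2C9 enzyme; 10 min RT preincubation, then NADPH regeneration 1 h at 37C; luciferin detection reagent 20 min RT, luminescence in relative luminescence units.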

SMILES | Potency | activity change, negative = inhibition
O=S1(=O)CC=CC1 | inactive | 
Oc1cccc2ccccc12 | 36.5 µM (active) and 35.6 µM (active) | 
CC1=C(C)S(=O)(=O)CCS1(=O)=O |  | -14.1% (inactive)
O=C1CCC(N2C(=O)c3ccccc3C2=O)C(=O)N1 (stereo unspecified) |  | -9.03% [at 53 µM] (inactive)
O=C(O)c1ccc2c(c1)C(=O)OC2=O | inactive | 
Cc1cc(C)c(C)cc1C | inactive | 
O=[N+]([O-])c1ccc(/C=C/c2ccc([N+](=O)[O-])cc2S(=O)(=O)O)c(S(=O)(=O)O)c1 | 31.7 µM (active) and 39.9 µM (active) | 
CN(C)CCC(c1ccccc1)c1ccccn1 (stereo unspecified) | inactive | 
CN(C)CCOCCN(C)C |  | -11.9% (inactive)
CCc1ccc(CCOc2ccc(CC3SC(=O)NC3=O)cc2)nc1 (stereo unspecified) | 31.7 µM (active) and 30.9 µM (active) | 
CCCCCC/C(C=O)=C\c1ccccc1 | 35.6 µM (active) | 
Nc1ccccc1[N+](=O)[O-] | inactive | 
Cc1cccc(O)c1 | inactive | 
CCCCN(CCCC)CCCC | 89.4 µM (active) | 
O=C(OCCOCCOC(=O)c1ccccc1)c1ccccc1 | 8.91 µM (active) and 14.2 µM (active) | 
Fc1ccc(Br)cc1 |  | -3.63% (inactive)
ON=C1CCCCC1 |  | -9.46% (inactive)
COc1cc(Cc2cnc(N)nc2N)cc(OC)c1OC |  | -8.46% [at 53 µM] (inactive)
CCCCC(CC)CO (stereo unspecified) | inactive | 
CCCCOC(=O)COc1ccc(Cl)cc1Cl | 36 µM (active) and 35.6 µM (active) | 
O=C(O)CC(C(=O)O)C(CC(=O)O)C(=O)O (stereo unspecified) |  | -7.81% (inactive)
CC(O)COCC(C)O (stereo unspecified) | inactive | 
CCCCCCCCCCCCS | inactive | 
Cc1ccc(S(N)(=O)=O)cc1 |  | 1.7% (inactive)
CCCCCCCCC/C=C/CC1CC(=O)OC1=O (stereo unspecified) | 80 µM (active) and 39.9 µM (active) | 
